BLM inh – blocks DNA unwinding by human BLM helicase; P54132; recombinant BLM DNA unwinding, fluorescence dequenching; Potency, µM (titrated, usually from 56.1 µM), without a hit: top-dose activity change, negative = inhibition, actives largely listed as inhibitors; 350,000 tested, 0.2% active; AID 2528;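 further: plate controls were vehicle for no effect and no enzyme for full effect; nearly all actives have a fitted effect of over 35% in size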
TDP1 block – TDP1 (human) enzyme inhibition | Potency, µM (series often up to 130 µM), without a hit: at the highest dose activity change, negative = inhibition, most hits filed as inhibitors | AID 485290 | recombinant TDP1, AlphaScreen DNA substrate cleavage | 350,000 tested, 0.28% active | Q9NUW8; further: nearly all actives have a fitted effect of over 40% in size
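Here, a 5' biotin and 3' phosphotyrosine-FITC DNA oligonucleotide reports Tdp1 activity: intact substrate bridges AlphaScreen beads, while cleavage leaves a 3' phosphate and drops signal. All incubations at room temperature.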
FEN1 inhibitor – blocks human flap endonuclease 1; Recombinant FEN1 flap cleavage, fluorescence, 15 min; Potency, µM (highest dose often 114 µM), for inactives: at the top dose activity change, negative = inhibition, usual class: inhibitors; 390,000 tested, 0.35% active; AID 588795; further: nearly all actives have a fitted effect of over 65% in size
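Potency values derive from four-parameter Hill fits of normalized qHTS data. The reaction used 10 nM FEN1 preincubated 15 min at room temperature with compound, then 50 nM DNA substrate, read at 0 and 15 min.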
RECQ1 inh-1 – inhibitors of human RECQ1 DNA helicase. P46063. RECQ1 DNA unwinding, red fluorescence kinetic read. Potency, µM (doses to about 57.3 µM), without a hit: top-dose activity, negative = inhibition, actives largely listed as inhibitors. 240,000 tested, 0.54% active;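 further: plate controls were vehicle for no effect and no enzyme for full effect; nearly all actives have a fitted effect of over 30% in size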
Target sequence (P46063 whole entry, looked up): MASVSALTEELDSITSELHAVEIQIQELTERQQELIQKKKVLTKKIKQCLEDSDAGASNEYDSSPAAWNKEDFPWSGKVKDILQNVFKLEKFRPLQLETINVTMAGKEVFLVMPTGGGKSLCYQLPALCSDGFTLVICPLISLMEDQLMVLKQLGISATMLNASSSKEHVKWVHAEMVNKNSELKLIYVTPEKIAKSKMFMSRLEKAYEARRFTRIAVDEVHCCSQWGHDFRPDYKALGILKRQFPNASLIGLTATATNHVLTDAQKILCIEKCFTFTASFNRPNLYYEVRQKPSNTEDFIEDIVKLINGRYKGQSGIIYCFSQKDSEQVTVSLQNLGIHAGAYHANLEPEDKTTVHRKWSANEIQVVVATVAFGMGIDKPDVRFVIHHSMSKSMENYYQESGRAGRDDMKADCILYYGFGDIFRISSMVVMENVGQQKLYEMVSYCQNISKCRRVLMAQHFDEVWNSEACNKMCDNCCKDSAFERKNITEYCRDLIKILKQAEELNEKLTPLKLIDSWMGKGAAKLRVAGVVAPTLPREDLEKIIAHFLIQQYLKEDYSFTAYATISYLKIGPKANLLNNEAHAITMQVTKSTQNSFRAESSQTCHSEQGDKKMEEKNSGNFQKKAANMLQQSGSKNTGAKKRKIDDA
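50 nM RECQ1T1 preincubated 15 min with compound in Tris pH 8.0 buffer with MgCl2, DTT, Tween-20 and 2.5 ug/ml poly(dI-dC); started with 200 nM TAMRA/BHQ-2 forked duplex and 2 mM ATP. Unwinding read as fluorescence (525/598 nm), two reads 2 h apart.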
APE1 inh – APE1 (human) endonuclease inhibition; P27695; recombinant APE1, TAMRA/BHQ-2 abasic DNA cleavage fluorescence; Potency, µM (doses to about 65.8 µM), for inactives: at the highest dose activity change, negative = inhibition, hits mostly inhibitors; 350,000 tested, 0.35% active; AID 2517;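 further: plate controls were vehicle for no effect and reference inhibitor for full effect; nearly all actives have a fitted effect of over 55% in size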
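APE1 at 0.75 nM final was preincubated with compound 15 min at room temperature, then 50 nM double-stranded THF abasic-site substrate (5'-TAMRA/3'-BHQ-2) was added. Fluorescence (ex 525/em 598 nm) was read kinetically; third-minus-first read gave activity.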
RECQ1 conf – confirmation of human RECQ1 helicase inhibitors; 610 tested, 28% active; RECQ1 helicase DNA unwinding, fluorescence; shares compounds with RECQ1 inh-1; Potency, µM (titrated, usually from 229 µM), for the others: top-dose activity change, negative = inhibition, usual class: inhibitors; further: nearly all actives have a fitted effect of over 45% in size
ADP FP counter – ADP displacement flagged in RECQ1 inhibitor counter-screen. AID 2711. ADP fluorescence polarization displacement counterscreen. Potency, µM (titrated, usually from 228 µM), inactives show at the top dose activity change, negative = inhibition, most hits filed as inhibitors. shares compounds with RECQ1 inh-1. 530 tested, 27% active; further: nearly all actives have a fitted effect of over 45% in size
RECQ1 inh-2 – blocks human RECQ1 DNA unwinding | Potency, µM (titrated, usually from 119 µM), for inactives: at the highest dose activity, negative = inhibition, usual class: inhibitors | shares compounds with RECQ1 inh-1 | recombinant RECQ1 DNA unwinding, red fluorescence | 1,100 tested, 15% active; further: nearly all actives have a fitted effect of over 50% in size
Numbers without * were called inactive; i = inactive; ? = inconclusive; / = no result given; + = active, no number; [ ] = remark or other dose. A selection: hits, their analogues and other compounds. The true share with any hit is near 0.92%. The call rests on the fitted dose curve; in most records, active means well fitted curve in the direction sought with a large enough effect; inconclusive means small, poorly fitted or top-dose-only effect, or another doubt; inactive means no such curve, though single readings can be large; an effect the other way counts as inactive or inconclusive. Unless noted, on the % scale 0 is the no-effect control and ±100 the full control effect; potency means the concentration at half of the fitted maximal effect.

SMILES	BLM inh	TDP1 block	FEN1 inhibitor	RECQ1 inh-1	APE1 inh	RECQ1 inh-2	others
O=C1CC(c2ccco2)CC(O)=C1C=Nc1cc(Cl)ccc1O (configuration not stated)	-23.1%	?	-19.1%	22.4µM*	7.08µM*	?
CCCN1CCCC(c2cccc(S(C)(=O)=O)c2)C1 (configuration not stated)	1.3%	4.3%	/	-1.6%	?	/
O=C(O)CCC(=O)Nc1nc2nccc(-c3ccccc3)n2n1	8.6%	5.5%	2.6%	-25.2%	?	/	RECQ1 conf=?;ADP FP counter=-2.3%
Cc1ccc(NC(=O)CSCC#N)cc1Cl	3.8%	2.6%	-0.4%	28.2µM*	17.6%	0.3%
O=C(O)C1Cc2ccccc2CN1C(=O)CSc1nnc2ccccn12 (configuration not stated)	-0.4%	-2.3%	3.9%	-12.0%	-2.4%	/	RECQ1 conf=12.5%;ADP FP counter=?
Cc1c(C)n(C(=O)CSc2nc3ccccc3[nH]2)c2ccccc12	-11.4%	/	-9.4%	8.91µM*	14.1µM*	35.5µM*	RECQ1 conf=50.1µM*;ADP FP counter=2.9%[91.9 µM]
COc1cc(N(C)C)c(OC)cc1C=C1C=CC=C1	/	/	-25.5%	/	/	/
Cc1cccc(N2CCN(C(=O)c3ccccc3NC(=O)C3CC=CCC3C(=O)O)CC2)c1 (configuration not stated)	-1.1%	3.5%	3.9%	i	-4.4%	/	RECQ1 conf=11.7%;ADP FP counter=-5.9%
Cc1ccccc1CN1[C@H]2CCCC[C@@H]2OCCS1(=O)=O	/	/	-12.1%	/	/	/
CN(C)c1ccc2c(O)cc(=O)n(C)c2c1	-7.3%	-2.0%	?	0.9%	16.3%	/
CCCN1C(=O)/C(=C/c2ccco2)SC1=Nc1ccc(OC)cc1	-20.8%	11.0%	2.5%	25.1µM*	?	-9.2%
COc1ccccc1Oc1nc2ccccn2c(=O)c1/C=C(\C#N)C(=O)Nc1c(C)n(C)n(-c2ccccc2)c1=O	-9.4%	3.6%	6.4%	-0.1%	1.6%	/	RECQ1 conf=5.2%;ADP FP counter=28.3%
CS(=O)(=O)c1ccc2nc(NC(=O)c3ccc(NS(=O)(=O)c4ccc(F)c(F)c4)cc3)sc2c1	-12.2%	-0.6%	-2.8%	31.6µM*	-6.4%	-21.3%
Cc1cc2ccccc2c[n+]1C1CCCCC1	/	/	-16.3%	/	/	/
CCOC(=O)C1=C(c2ccccc2)N=c2s/c(=C\c3ccc(O)cc3)c(=O)n2C1c1cccs1 (configuration not stated)	-12.4%	4.0%	?	?	-0.2%	15.8µM*
COc1cc(/C=C2\CCc3c2nc2ccccc2c3C(=O)O)cc(OC)c1OC	14.1µM*	/	50.1µM*	10µM*	25.1µM*	?	RECQ1 conf=22.4µM*;ADP FP counter=-10.4%[91.9 µM]
Cc1sc(-n2cccc2)c(C(=O)O)c1C	-11.4%	-12.1%	-2.2%	?	-3.9%	?
Cn1nc(C(=O)Nc2nc3ccccc3[nH]2)c2ccccc2c1=O	-15.4%	6.9%	-15.3%	?	1.5%	?
CC(C)c1onc(-c2c(Cl)cccc2Cl)c1COc1ccc(/C=C/c2cccc(C(=O)O)c2)c(Cl)c1	31.6µM*	-12.8%	/	31.6µM*	-4.5%	35.5µM*
Nc1c(S(=O)(=O)O)cc(Nc2cccc3ccccc23)c2c1C(=O)c1ccccc1C2=O	?	26.6%	/	22.4µM*	?	?
O=P1(O)Oc2c(c(-c3ccccc3)cc3ccccc23)-c2c(-c3ccccc3)cc3ccccc3c2O1	-4.9%	0.0%	/	?	-0.3%	?
Cc1ccc(S(=O)(=O)/N=C2/NC(=O)/C(=C\c3ccco3)S2)cc1	-4.6%	-4.0%	4.0%	?	-11.4%	-19.9%
O=C(Nc1ccc(S(=O)(=O)N2CCCCC2)cc1)c1ccc(CN2CCc3ccccc3C2)cc1	-10.7%	-3.9%	-6.4%	?	-6.7%	-13.7%
O=C1C(Cl)=C(NCCN2CCOCC2)C(=O)c2ccccc21	-9.3%	/	-12.7%	/	-3.9%	/
Cc1noc(C)c1COc1ccc(C(=O)NCc2ccccn2)cc1	-0.8%	4.8%	0.1%	0.3%	-1.0%	/	RECQ1 conf=3.8%;ADP FP counter=?
SMILES	BLM inh	TDP1 block	FEN1 inhibitor	RECQ1 inh-1	APE1 inh	RECQ1 inh-2	others
COc1ccc(/C=C2\SC(=O)N(CC(=O)NNC(=O)c3ccccc3O)C2=O)cc1	-2.8%	0.0%	8.6%	2.82µM*	16.3%	?
CCn1c(SCC(=O)NCc2ccco2)nc2ccccc2c1=O	2.6%	3.6%	15.3%	?	4.3%	-10.5%
Nc1nc(SCc2ccccc2)c2[nH]cnc2n1	-1.4%	1.2%	-8.3%	/	40.7%	/
Cc1cc(=O)oc2c(CN3CCC(C)CC3)c(O)c(Cl)cc12	-17.1%	?	-12.9%	28.2µM*	?	?
Cc1cc(=O)c2c(O)c3c(O)cc(=O)c4c3c3c(cc(O)c1c23)C(C)(C)C=4O	7.08µM*	8.1%	/	1.78µM*	6.3%	i	RECQ1 conf=+;ADP FP counter=0.316µM*
c1nc(NCCc2cnc[nH]2)c2cc(-c3ccc4c(c3)OCO4)ccc2n1	/	8.6%	/	/	/	/
CNc1c(Br)cc(C(O)C2=CCc3ccccc32)cc1Br (configuration not stated)	/	/	6.1%	/	/	/
CN1/C(=C\C=N\O)C(C)(C)c2ccccc21	-2.8%	8.9%	18.4%	-4.4%	2.9%	/
CCN(CC)c1ccc(/C=C/c2c(C)cnc3ccccc23)cc1	/	/	-21.9%	/	/	/
CCOc1ccccc1NC(=O)CN(C)S(=O)(=O)c1cnc[nH]1	-1.2%	-0.5%	3.4%	15.8µM*	-3.1%	-1.8%	RECQ1 conf=-1.0%[114 µM];ADP FP counter=7.6%[91.9 µM]
COC(=O)CN1C(=O)[C@@H]2[C@H](C1=O)[C@@H]1CC(C(=O)OC)=C[C@@H](C(=O)OC)C3C1=C(C(=O)[C@@]3(C)NC(=O)c1ccccc1)[C@@H]2C (some centres not stated)	2.7%	10.3%	-9.8%	-5.3%	-1.5%	/
CCOc1ccc(/C=C(\C(=O)O)c2ccc(S(=O)(=O)N3CCOCC3)s2)cc1OC	-19.7%	-2.8%	0.4%	1.5%	-7.5%	/	RECQ1 conf=-2.5%;ADP FP counter=?
O=C(O)c1ccc(N/N=C/c2ccc(-c3ccc(Cl)cc3Cl)o2)cc1	-5.6%	1.2%	?	-8.5%	-7.0%	/
CC1CCC2(CC1)NC(=O)N(CC(=O)Nc1sc3c(c1C(N)=O)CCC3)C2=O (configuration not stated)	?	?	-29.6%	31.6µM*	?	?
Cc1ccc(S(=O)(=O)/N=C2/C=C(Sc3ncn[nH]3)C(=O)c3ccccc32)cc1	15.8µM*	10.5%	50.1µM*	?	-10.6%	?
